# From PubChem BioAssay AID463173 (ICCB-Longwood Screening Facility, Harvard Medical School, 2010)
# Among all 52,000 compounds or so, about 4,300 (8.3%) were called active. Rule as the data show it: active = survival mostly below about 52% (no sharp cut-off); inactive = mostly above about 56%. The sample as a whole holds a higher share of actives than the screen did.
# System: DeltatarO mutant
# Experiment: growth inhibition of S. aureus wild type versus tarO mutant, primary screen, teichoic acid synthesis inhibitors, RN4220, OD600 (AID 463173)
# Conditions: OD600, 18 h, active compounds read low, screened at 18.75 µg/mL (by protocol)
row,SMILES,survival
1,CN(CC(=O)Nc1ccc(F)cc1F)S(=O)(=O)c1ccc(C(=O)N2CCOCC2)s1,88% (inactive)
2,CCOc1ccc(NC(=O)CCCc2nnc3n(C)c(=O)c4sccc4n23)cc1,78% (inactive)
3,COc1cc(NC(=O)CSc2nc3nc(C)c(Cc4ccccc4Cl)c(C)n3n2)cc(OC)c1,73% (inactive)
4,N#Cc1c(-n2ncnc2-c2ccc(Br)cc2)sc2c1CCCCC2,2% (active)
5,CCN(C(=O)c1ccc2c(=O)n3c(nc2c1)CCCCC3)c1cc(C)ccc1C,89% (inactive)
6,CCc1ccccc1NC(=O)CN1CCCN(Cc2cc(C)ccc2C)S1(=O)=O,94% (inactive)
7,Cc1nc(-n2nc(C)c(CCC(C)C)c2C)sc1C(=O)Nc1cccc(Cl)c1,122% (inactive)
8,Cc1ccccc1C(=O)Nc1cccc(OCc2cc(=O)n3cccc(C)c3n2)c1,77% (inactive)
9,CCCCOc1ccc(CN2C(=O)C(=O)c3cc(C)ccc32)cc1OC,122% (inactive)
10,COc1ccc(-n2c(CCC(=O)O)ccc2-c2ccccc2)c(OC)c1,47% (active)
11,CCOc1cc(-c2nc(-c3ccc(-c4ccccc4)nc3OCC)no2)cc(OCC)c1OCC,53% (inactive)
12,O=C(NC1CCCC1)c1ccc2c(c1)N(Cc1ccccc1F)C(=O)c1ccccc1S2,81% (inactive)
13,Cc1c(CC(=O)NCc2ccccc2Cl)c(=O)oc2cc(O)ccc12,44% (active)
14,O=C(CSc1nc2c(oc3ccccc32)c(=O)[nH]1)Nc1cccc(Cl)c1,37% (active)
15,Cc1ccccc1CSCc1ccc(C(=O)NCCc2ccccc2)o1,83% (inactive)
16,CC(=O)Nc1c(C(=O)Nc2cccc(C)c2)nnn1-c1ccc(C)cc1,69% (active)
17,CC(=O)Nc1ccc(NC(=O)C2CCN(c3c(NC(C)=O)c(C)nn3-c3ccccc3)CC2)cc1,67% (inactive)
18,COc1cc(OC)c(NC(=O)N2CC=C(c3c[nH]c4ccccc34)CC2)cc1Cl,75% (inactive)
19,Cc1ccccc1NC(=O)CSC1=Nc2ccccc2C2=NC(CCC(=O)NCc3ccccc3)C(=O)N12 (centres undefined),89% (inactive)
20,COc1ccc(-c2cc(C(=O)Nc3c(C)nn(Cc4ccc(F)cc4)c3C)no2)cc1OC,59% (inactive)
21,CCc1ccccc1NC(=O)CCCN1C(=O)CCn2nc(-c3cn(C)c4ccccc34)cc21,130% (inactive)
22,Cc1ccccc1OCCn1c(CCNC(=O)C2CCCCC2)nc2ccccc21,77% (inactive)
23,Cc1ccc(CNC(=O)c2ccccc2NC(=O)c2nsc3ccccc23)cc1,60% (inactive)
24,COc1ccccc1N1CCN(C(=O)c2cc3c(s2)-c2ccccc2OC3)CC1,88% (inactive)
25,Cc1ccc(NC(=O)CSc2nc(=O)n(CCN3CCOCC3)c3c2CCC3)c(C)c1,73% (inactive)

row,SMILES,survival
1,COc1ccc(CCNc2nc(SCc3cccc(Cl)c3)nc3ccccc23)cc1OC,94% (inactive)
2,Cc1ccc(O)c(-c2n[nH]c3c2C(c2ccccc2F)N(Cc2ccco2)C3=O)c1 (centres undefined),8% (active)
3,Cc1ccc(S(=O)(=O)c2c(Nc3ccc(C)c(C)c3)sc(C(=O)c3ccc4c(c3)OCO4)c2N)cc1,125% (inactive)
4,COc1ccc(OCC(=O)Nc2ccc(-c3nc4cc(Cl)ccc4o3)cc2)cc1,134% (inactive)
5,CCOc1ccc(CCNC(=O)c2cc3c(=O)n(CC)c4ccccc4c3s2)cc1OCC,60% (inactive)
6,COc1ccc(CNC(=O)CCc2nnc3n(C)c(=O)c4sccc4n23)cc1,180% (inactive)
7,COc1ccc(OCCn2c(C(C)Oc3ccccc3)nc3ccccc32)cc1 (centres undefined),48% (active)
8,Cc1ccc(OCCSc2nc3ccccc3n2CC(=O)N2CCOCC2)c(C)c1,93% (inactive)
9,CCN1c2ccccc2-c2nc(SCC(=O)Nc3cc(F)ccc3F)ncc2S1(=O)=O,118% (inactive)
10,Cc1nc2sccn2c(=O)c1S(=O)(=O)Nc1ccc(N2CCOCC2)cc1,62% (inactive)
11,Cc1ccccc1OCc1cc(=O)n2c(-c3ccccc3)csc2n1,69% (inactive)
12,Cc1ccc(-c2nc3c(c(SCC(=O)Nc4ccccc4Cl)n2)Cc2c(CO)cnc(C)c2O3)cc1,46% (active)
13,CC(CNC(=O)C1CCN(Cc2cc3ccccc3n2Cc2ccccc2)CC1)c1ccccc1 (centres undefined),47% (active)
14,CCOc1ccc(NC(=O)C2CCN(C(=O)N3CC(C)Oc4ccc(Cl)cc43)CC2)cc1 (centres undefined),100% (inactive)
15,Cc1ccc(-n2ncc(C(=O)N3CCN(c4ccccn4)CC3)c2C2CCN(C(=O)OC(C)(C)C)CC2)cc1,81% (inactive)
16,Cc1ccc(-n2c(=O)c3c(c4cc(C)ccc4n3C)n(CC(=O)Nc3c(C)cccc3C)c2=O)cc1,123% (inactive)
17,O=C(c1cc(-c2cccc(Cl)c2)on1)N1CCN(c2ccccc2)CC1,23% (active)
18,Cc1nc(C)c(-c2ccc(SCC(=O)Nc3ccc(C)c(F)c3)nn2)s1,93% (inactive)
19,CCC(Oc1ccccc1)C(=O)Nc1nnc(S(=O)(=O)N(CC)CC)s1 (centres undefined),104% (inactive)
20,COc1ccc(NS(=O)(=O)c2cnc(N)nc2)cc1Cl,67% (inactive)
21,CCOC(=O)Cn1c(-c2cccs2)cc2cc(Cl)ccc21,59% (inactive)
22,CCc1ccccc1N1CC(c2nc3ccccc3n2CC(C)C)CC1=O (centres undefined),78% (inactive)
23,CCOC(=O)N1CCC(NC(=O)c2cnn(-c3ccc(C)cc3)c2-n2cccc2)CC1,69% (inactive)
24,CC(NC(=O)CN(c1ccc(Cl)cc1Cl)S(=O)(=O)c1ccccc1)c1ccccc1 (centres undefined),37% (active)
